Pol kappa inh: DNA polymerase kappa (human) inhibition | Potency, µM (top dose mostly 107 µM), usual class: inhibitors | purified Pol kappa, fluorescent DNA synthesis assay, 10 min | Q9UBT6 | AID 588579 | 0.53% of 400,000 active
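Activity was followed as the change in fluorescence between reads at 0 and 10 min after starting the reaction with 50 nM substrate. Beforehand, 10 nM polymerase had been preincubated with compound for 15 min at room temperature.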
Pol iota inh: blocks human DNA polymerase iota activity. AID 588590. 1% of 390,000 active. Pol iota fluorescent replication assay, 10 min. Potency, µM (highest dose often 115 µM), usual class: inhibitors. Q9UNA4
Target sequence (Q9UNA4 whole entry, looked up): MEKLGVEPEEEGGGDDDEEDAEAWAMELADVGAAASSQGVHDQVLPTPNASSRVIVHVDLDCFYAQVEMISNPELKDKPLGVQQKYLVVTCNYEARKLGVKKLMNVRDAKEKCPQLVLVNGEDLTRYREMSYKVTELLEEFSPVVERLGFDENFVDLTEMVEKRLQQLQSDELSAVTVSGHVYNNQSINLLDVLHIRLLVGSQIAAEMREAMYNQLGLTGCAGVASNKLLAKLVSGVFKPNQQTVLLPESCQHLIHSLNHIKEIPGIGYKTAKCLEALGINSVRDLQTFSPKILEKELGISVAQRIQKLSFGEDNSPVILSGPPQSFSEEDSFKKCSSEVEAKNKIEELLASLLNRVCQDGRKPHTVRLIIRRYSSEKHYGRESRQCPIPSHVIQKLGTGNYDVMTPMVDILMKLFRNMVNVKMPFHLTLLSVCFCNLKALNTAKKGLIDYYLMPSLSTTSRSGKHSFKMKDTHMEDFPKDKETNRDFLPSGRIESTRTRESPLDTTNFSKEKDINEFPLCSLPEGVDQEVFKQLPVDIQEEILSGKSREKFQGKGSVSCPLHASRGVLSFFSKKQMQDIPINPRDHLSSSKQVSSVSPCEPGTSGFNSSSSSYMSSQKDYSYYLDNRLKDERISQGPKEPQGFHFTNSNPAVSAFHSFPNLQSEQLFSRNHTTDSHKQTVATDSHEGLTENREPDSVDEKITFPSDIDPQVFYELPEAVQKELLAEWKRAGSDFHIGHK
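Fluorescent replication assay read twice, at 0 min and 10 min after adding 50 nM (final) substrate. Enzyme (10 nM) and compounds were first incubated 15 min at room temperature; enzyme-free buffer wells were negative controls.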
L3MBTL1 inh: blocks human L3MBTL1. AlphaScreen L3MBTL1–H3K9me1 peptide binding. Potency, µM (series often up to 57.1 µM), actives largely listed as inhibitors. 0.66% of 230,000 active. AID 485360; further: nearly all actives have a fitted effect of over 60% in size
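Read-out is AlphaScreen signal from streptavidin donor and nickel chelate acceptor beads (10 ug/mL final each) bridging L3MBTL1 (50 nM) and biotinylated K9-monomethylated H3(1-15) peptide (75 nM), after 30 min compound exposure at room temperature.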
POLH inh: inhibitors of human DNA polymerase eta | Potency, µM (top dose mostly 114 µM), hits mostly inhibitors | 1.2% of 390,000 active | AID 588591 | recombinant Pol eta, fluorescent DNA replication assay
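Fluorescent replication assay: 50 nM final substrate added after a 15 min room-temperature compound preincubation with 10 nM enzyme. Signal taken at 0 min and again at 10 min.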
Pol beta inh: blocks human DNA polymerase beta activity; P06746; Pol beta primer extension/strand displacement, fluorescence kinetic; Potency, µM (titrated, usually from 114 µM), hits mostly inhibitors; 1.3% of 340,000 active
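10 nM enzyme + cpd, 15 min RT; start with substrate 50 nM final; read 0 min and after 10 min RT. Corrected, normalized data; 4-parameter Hill curve fit.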
APE1 inh: blocks human APE1 abasic DNA cleavage | Potency, µM (highest dose often 65.8 µM), actives largely listed as inhibitors | recombinant APE1, TAMRA/BHQ-2 abasic DNA cleavage fluorescence | 0.35% of 350,000 active; further: nearly all actives have a fitted effect of over 55% in size
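Quantitative HTS: incision of a TAMRA/BHQ-2 double-stranded substrate bearing a tetrahydrofuran abasic site by 0.75 nM APE1 raises fluorescence. Substrate 50 nM final, added after 15 min compound preincubation at room temperature; progress as third-minus-first kinetic read difference.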
A number is an active result; 0 = inactive; ? = inconclusive; - = not tested or not shown; ! = not active in a repeat; [ ] = another dose, or the depositor's remark. The list is not random: actives were taken first. Their share in the collection is about 2.5%. The call rests on the fitted dose curve; in most records, active means well fitted curve in the direction sought with a large enough effect; inconclusive means small, poorly fitted or top-dose-only effect, or another doubt; inactive means no such curve, though single readings can be large; an effect the other way counts as inactive or inconclusive.

SMILES	Pol kappa inh	Pol iota inh	L3MBTL1 inh	POLH inh	Pol beta inh	APE1 inh
O=C(O)c1cccc(N2C(=O)c3ccc4c5c(ccc(c35)C2=O)C(=O)N(c2cccc(C(=O)O)c2)C4=O)c1	0	?	-	?	?	0
O=C1/C(=C/c2ccc(Cl)cc2)SC(=S)N1CCC(=O)N1CCCCC1CCO (configuration not stated)	0	0	-	0	?	0
CC1(C)CC(=O)C2=C(C1)O[C@@]1(c3ccsc3)Cc3cc(C#N)ccc3C2O1	-	-	-	-	?	0[12.4 µM]
COc1ccc2cc(C3(C)NC(=O)N(CC(=O)NCC(F)(F)F)C3=O)ccc2c1 (configuration not stated)	0	0	-	0	0	0
C#Cc1ccc([C@@H]2C=C(C(=O)OCC=C)O[C@H](OCCCCO)C2)cc1	?	?	0	?	18µM	0
O=C1c2c(O)cc(O)cc2O[C@@]12c1c(cc(O)c3c1O[C@H](c1ccc(O)cc1)[C@@H](O)C3)O[C@@H]2c1ccc(O)cc1	?	?	0	0	0	0
CCn1nnc(NC(=O)CSc2ccc(Cl)cc2)n1	79µM	25µM	?	50µM	25µM	?
Cn1c(=O)c(C#N)c(-c2ccc(F)cc2)c2cc(C(=O)c3cc(Cl)cc(Cl)c3O)cnc21	0	?	0	40µM	?	0
COc1ccccc1CNC(=O)CCCn1c(=O)c2cccn2c2ccccc21	0	0	-	-	0	-
O=C(CSc1nnc(COc2ccccc2Cl)o1)Nc1ccccc1	0	0	0	0	-	0
COc1cc(/C=C2\C(=O)ON=C2c2ccccc2)cc(Cl)c1O	0	?	0	0	0	0
CC(=O)N1CCC(C(=O)NCCOc2ccc(C)cc2)CC1	0	0	-	0	0	0
O=C(Nc1nc(-c2ccccc2)cs1)c1ccccc1NS(=O)(=O)c1ccc(F)cc1	0	0	0	50µM	45µM	0
COc1cc(/C=C2/SC(=Nc3ccc(O)cc3)NC2=O)ccc1O	?	?	0	31.6µM	20µM	0
Cc1sc(-n2c(C)cc(/C=C3\SC(=S)NC3=O)c2C)c(C#N)c1C	79µM	?	0	22µM	32µM	0
O=C(/C=C/c1ccc(Br)o1)Nc1nnc(C2CC2)s1	-	-	0	-	25µM	0
O=c1[nH]c(C2CCN(S(=O)(=O)c3ccccc3C(F)(F)F)CC2)nc2c1nnn2Cc1cccc(F)c1	0	0	-	0	0	0
COc1ccc(N(C(=O)Cc2cccs2)C2C=CS(=O)(=O)C2)cc1 (configuration not stated)	0	?	0	?	15.8µM	0
O=[N+]([O-])c1cnc(Sc2ccncn2)s1	0	?	0	0	0	0
COc1ccc(C=C2NC(=S)NC2=O)cc1	0	0	-	0	-	-
CN(C)C(=O)CSc1nnc(-c2ccc(S(=O)(=O)N3CCCC3)cc2)n1C	?	?	-	89µM	0	0
COc1ccc(CCn2c(=N)c(C(=O)NCc3ccco3)cc3c(=O)n4ccccc4nc32)cc1OC	?	16µM	-	45µM	-	-
CS(=O)(=O)N(CC(=O)Nc1ccccc1)Cc1ccc(Cl)cc1	0	0	-	0	0	0
COc1ccc2c(c1)Cc1sc(NC(=O)c3cccc(Cl)c3)nc1-2	0	10µM	-	0	0	-
Cc1coc2cc3oc(=O)c(CC(=O)N(C)CC(=O)O)c(C)c3cc12	0	0	-	0	0	0
SMILES	Pol kappa inh	Pol iota inh	L3MBTL1 inh	POLH inh	Pol beta inh	APE1 inh
N#Cc1c(-c2ccccc2)nc(SCc2ccc(Cl)cc2)[nH]c1=O	0	?	-	79µM	?	0
CCCCNC(=S)N(CCO)Cc1cc2cc3c(cc2[nH]c1=O)OCCO3	0	0	0	0	0	0
OCCNC(=S)Nc1ccc2nsnc2c1	0	20µM	-	0	0	0
O=c1c2ccccc2sc2nc(C3CCCCC3)n(Cc3ccco3)c(=O)c12	0	?	-	?	22µM	0
O=C(Nc1cccc(F)c1)C1CCCN1C(=O)OCc1ccccc1 (configuration not stated)	0	0	-	0	0	0
Cn1c(SCC(=O)Nc2ccccc2)nnc1-c1ccccc1	0	0	-	0	0	-
CC[C@]12c3[nH]c4ccc(OC)cc4c3CCN1C(=O)C(CC(=O)NCCc1ccccn1)C[C@@H]2C(=O)N1CCN(C(=O)c2ccco2)CC1 (some centres not stated)	0	0	0	0	-	0
Oc1cc(O)c2c(c1)O[C@H](c1ccc(O)c(O)c1)[C@@H](O)C2	?	?	-	28µM!	13µM	11µM!
CCNc1nc(NCC)n2c(SCC(=O)Nc3ccccc3C(F)(F)F)nnc2n1	?	79µM	?	?	-	21µM
Cc1ccnc2ccc(N)cc12	0	0	-	-	-	-

Bioassay records as filed in PubChem BioAssay.
